# Reference: ChEMBL document CHEMBL3988442, “University of Dundee, Small-Polar-MMV Screening Library” (2021)
# About 1,000 (1.4%) of roughly 69,000 compounds showed an effect of 50% or more. This excerpt belongs to a sample that is enriched for strong results.
# System: Leishmania donovani
# Experiment: Leishmania intramacrophage assay
# Assay type: functional, organism-based
# Set-up: scale not given: in the data most compounds retested in dose-response had high values
smiles,measurement,setting,value
CC(=O)N1CCC2(CC1)CCN(C(=O)c1ccc(F)c(C(F)(F)F)c1)C2,Percent Effect,"30.3 µM, […]",-8.189%
COc1ccc2c(c1)CN(c1nc(C)cc(C)n1)CC2,Percent Effect,"30.3 µM, […]",98.91%
COc1ccnc(N2CCc3ccc(OC(F)F)cc3C2)n1,Percent Effect,"30.3 µM, […]",-15.45%
COc1cccc(O[C@H]2CCN(c3nc(C)cc(C)n3)CC[C@@H]2O)c1,Percent Effect,"30.3 µM, […]",-35.99%
COc1ccc(C2CN(c3nc(C)cc(C)n3)CCN2C(C)=O)cc1 (stereo not drawn),Percent Effect,"30.3 µM, […]",30.74%
Cc1cc(C)nc(N2CCc3ccc(OC(F)F)cc3C2)n1,Percent Effect,"30.3 µM, […]",84.87%
COc1ccc2c(c1)CN(c1cc(N3CCCC3CO)ncn1)CC2 (stereo not drawn),Percent Effect,"30.3 µM, […]",11.17%
O=C(CNC(=O)C1(c2ccc(F)cc2F)CCC1)Nc1cccnc1,Percent Effect,"30.3 µM, […]",-11.9%
COc1cccc2c1OCC(CNC(=O)CN(C)C1CCCC1)C2 (stereo not drawn),Percent Effect,"30.3 µM, […]",-18.43%
CC(C)CN1C(=O)CC[C@H]2CN(C(=O)Cn3ccccc3=O)CC[C@H]21,Percent Effect,"30.3 µM, […]",3.813%
CCN1CC(C(=O)N2CCN(c3nsc4ccccc34)CC2)CCC1=O (stereo not drawn),Percent Effect,"30.3 µM, […]",22.5%
CC(C)N1CCCC(C(=O)N2CCN(c3nsc4ccccc34)CC2)C1 (stereo not drawn),Percent Effect,"30.3 µM, […]",77.99%
NC(=O)N1CCCC(C(=O)N2CCN(c3nsc4ccccc34)CC2)C1 (stereo not drawn),Percent Effect,"30.3 µM, […]",34.33%
COc1c(C2CCCN2C(=O)CCNc2ncccn2)c(C)nn1C (stereo not drawn),Percent Effect,30 µM,5.312%
COc1ccc(CN(C(=O)C2CCCS2)c2ccncc2)cc1 (stereo not drawn),Percent Effect,"30.3 µM, […]",-1.322%
COc1ccc(Oc2ccc(C(F)(F)F)cn2)cc1CN1CCCC1,Percent Effect,"30.3 µM, […]",2.243%
COc1cc(Oc2ccc(C(F)(F)F)cn2)ccc1CN1CCCC1,Percent Effect,"30.3 µM, […]",61.15%
COc1cc(Oc2ccc(C#N)cn2)ccc1CN1CCCC1,Percent Effect,"30.3 µM, […]",2.326%
COCCOCC(=O)Nc1ccnn1-c1ccc(Cl)cc1,Percent Effect,"30.3 µM, […]",23.94%
COCC(=O)Nc1ccnn1-c1ccc(Cl)cc1,Percent Effect,"30.3 µM, […]",82.71%
CCOCCC(=O)Nc1ccnn1-c1ccc(Cl)cc1,Percent Effect,"30.3 µM, […]",0.3355%
Cc1n[nH]c(C)c1CCN(C)c1ccc(-c2nc(C3CC3)no2)cn1,Percent Effect,"30.3 µM, […]",22.75%
Cc1nc(CCNC(=O)C(N)c2c(C)n[nH]c2C)sc1C (stereo not drawn),Percent Effect,"30.3 µM, […]",7.254%
Cc1nc(CNC(=O)NC2CCN(c3cccc(Cl)c3)C2)no1 (stereo not drawn),Percent Effect,"30.3 µM, […]",40.16%
CC(C)c1n[nH]c(C2CN(Cc3ccno3)CCO2)n1 (stereo not drawn),Percent Effect,"30.3 µM, […]",53.56%
CC(C)c1n[nH]c(C2CN(Cc3ncc[nH]3)CCO2)n1 (stereo not drawn),Percent Effect,"30.3 µM, […]",-15.06%
Cc1nc(CN2CCOC(c3nc(C(C)C)n[nH]3)C2)oc1C (stereo not drawn),Percent Effect,"30 µM, 30.03 µM",-6.521%
Cc1cnn(CCNCc2ccc(S(C)(=O)=O)cc2)c1,Percent Effect,"30.3 µM, […]",-1.29%
CC(C)CCc1n[nH]c(C(=O)O)c1Br,Percent Effect,"30.3 µM, […]",1.329%
O=C(O)C(F)(F)F.O=C(c1ccco1)N1CCO[C@@H]2CN(CC3CC3)CC[C@@H]2C1,Percent Effect,"30.3 µM, […]",52.8%
O=C(O)C(F)(F)F.O=C(c1ccco1)N1CC[C@@H]2CN(C3CCOCC3)CCO[C@@H]2C1,Percent Effect,"30.3 µM, […]",39.91%
O=C(O)C(F)(F)F.O=C(c1ccco1)N1CCO[C@@H]2CN(Cc3nccs3)CC[C@@H]2C1,Percent Effect,"30.3 µM, […]",43.58%
CCS(=O)(=O)N1CC[C@H]2[C@H]1CC(=O)N2Cc1csc(C)n1,Percent Effect,"30.3 µM, […]",11.91%
O=C(C1CCOCC1)N1C[C@H]2CCC[C@@]2(COCc2ccccn2)C1,Percent Effect,"30.3 µM, […]",39.51%
O=C(C1CCC1)N1C[C@@H]2CC[C@H](C1)N(S(=O)(=O)c1ccccc1)C2,Percent Effect,"30.3 µM, […]",-6.923%
O=C1CCC(=O)c2oc3ccc(Br)cc3c2N1,Percent Effect,"30.3 µM, […]",-16.45%
Cc1cc(Nc2cnccn2)cc(C2CCCNC2)n1 (stereo not drawn),Percent Effect,"30.3 µM, […]",-25.49%
Cc1nc(Nc2cnccn2)cc(C2CCCN2)n1.Cl (stereo not drawn),Percent Effect,"30.3 µM, […]",-4.51%
Cc1cc(Nc2cnccn2)cc(C2CCCN2)n1 (stereo not drawn),Percent Effect,"30.3 µM, […]",50.63%
CSC1(CNC(=O)CCc2ccc(Cl)s2)CCOCC1,Percent Effect,"30.3 µM, […]",-1.683%
COCCN1CCC(CNC(=O)c2ccnc(-n3ccnc3)c2)CC1,Percent Effect,"30.3 µM, […]",-33.66%
CCOCC1CN(Cc2ccoc2)Cc2cn(CC3CC3)nc21 (stereo not drawn),Percent Effect,"30.3 µM, […]",26.22%
CCS(=O)(=O)N1CCCC(c2nccn2Cc2ccccn2)C1 (stereo not drawn),Percent Effect,"30.3 µM, […]",2.474%
CCS(=O)(=O)N1CCN(C(=O)NC(C)C)CC2(CC(=O)N(C)C2)C1 (stereo not drawn),Percent Effect,"30.3 µM, […]",15.87%
CC(NCc1ccc(-c2ccc(Cl)cc2)o1)c1nnc2n1CCC2 (stereo not drawn),Percent Effect,"30.3 µM, […]",-2.109%
CCC(CO)NCc1ccc(-c2ccc(F)cc2)o1.Cl (stereo not drawn),Percent Effect,"30.3 µM, […]",4.62%
CCCn1nnc(NCc2ccc(-c3ccc(Br)cc3)o2)n1,Percent Effect,"30.3 µM, […]",-28.31%
CCn1nnc(NCc2ccc(-c3ccc(Br)cc3)o2)n1,Percent Effect,"30.3 µM, […]",4.739%
CCC(CO)NCc1ccc(-c2ccc(F)c(Cl)c2)o1.Cl (stereo not drawn),Percent Effect,"30.3 µM, […]",76.93%
CCC(CO)NCc1ccc(-c2ccc(Cl)cc2)o1.Cl (stereo not drawn),Percent Effect,"30.3 µM, […]",78.06%
CCC(CO)NCc1ccc(-c2ccccc2F)o1 (stereo not drawn),Percent Effect,"30.3 µM, […]",4.793%
CCC(CO)NCc1ccc(-c2ccccc2)o1.Cl (stereo not drawn),Percent Effect,"30.3 µM, […]",7.098%
CCC(CO)NCc1ccc(-c2ccc(Br)cc2)o1.Cl (stereo not drawn),Percent Effect,"30.3 µM, […]",86.07%
